Data from PubChem BioAssay AID1159580 (chemical genetic matrix, 2015).
Values joined by “and” are separate entries in the source; they are usually repeats but may differ in a detail not shown here. Identical values can stand only once. Hit rate of the full screen: of about 5,500 compounds, about 2,000 (36%) were called active. About 18% were inconclusive and are not listed. No stated cut-off is given here; in the data, active means normalized growth mostly below about 0.91 (no sharp cut-off); inconclusive means no clear call, values can overlap the other calls; inactive means mostly above about 0.92. This is one part of the list.

Test: chemical genetic growth profiling, strain panel (AID 1159580);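 further: tested at 20 µM; growth read once vehicle control cultures reached saturation at 30 °C; 1 = growth at the plate median or of vehicle wells; lower values mean less growth of the strain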
Settings: S. cerevisiae deletion strains, growth OD

Measured: normalized growth

CCNc1nc(Cl)nc(NC(C)C)n1
inactive: locus YAL013W, strain DEP1, hits give low values 1.01 | locus YAL021C, strain ccr4, hits give low values 0.995 | locus YAL026C, strain drs2, hits give low values 1.01 | locus YAL030W, strain snc1, hits give low values 0.999 | locus YBL061C, strain skt5, hits give low values 1.01 | locus YBR009C, strain hhf1, hits give low values 0.99 | locus YBR021W, strain FUR4, hits give low values 1.02 | locus YBR023C, strain chs3, hits give low values 0.998 | locus YBR171W, strain sec66, hits give low values 0.995 | locus YBR229C, strain ROT2, hits give low values 1.01 | locus YBR231C, strain swc5, hits give low values 1.01 | locus YBR279W, strain paf1, hits give low values 0.998 | locus YCL011C, strain gbp2, hits give low values 0.993 | locus YCL016C, strain dcc1, hits give low values 0.995 | locus YCL029C, strain bik1, hits give low values 1.02 | locus YCL061C, strain MRC1, hits give low values 0.99 | locus YCL069W, strain vba3, hits give low values 0.997 | locus YCR088W, strain abp1, hits give low values 1 | locus YDL005C, strain med2, hits give low values 0.999 | locus YDL035C, strain GPR1, hits give low values 1.01 | locus YDL040C, strain nat1, hits give low values 1 | locus YDL074C, strain BRE1, hits give low values 1.01 | locus YDL101C, strain DUN1, hits give low values 1.03 | locus YDL134C, strain PPH21, hits give low values 1.02 | locus YDL185W, strain tfp1, hits give low values 1.02 | locus YDL192W, strain arf1, hits give low values 1.02 | locus YDR001C, strain nth1, hits give low values 0.992 | locus YDR069C, strain doa4, hits give low values 1.01 | locus YDR101C, strain arx1, hits give low values 1.02 | locus YDR137W, strain rgp1, hits give low values 0.999 | locus YDR150W, strain NUM1, hits give low values 1.02 | locus YDR159W, strain sac3, hits give low values 1.01 | locus YDR162C, strain NBP2, hits give low values 1.04 | locus YDR195W, strain ref2 0.987 | locus YDR297W, strain sur2, hits give low values 1 | locus YDR318W, strain mcm21, hits give low values 1.03 | locus YDR334W, strain swr1, hits give low values 0.999 | locus YDR335W, strain msn5, hits give low values 1.01 | locus YDR388W, hits give low values 1.01 | locus YDR392W, strain spt3, hits give low values 1.01 | locus YDR502C, strain sam2, hits give low values 1.02 | locus YEL003W, strain gim4, hits give low values 0.994 | locus YEL037C, strain rad23, hits give low values 1.01 | locus YEL061C, strain CIN8 (second series), hits give low values 1.01 | locus YEL061C, strain CIN8, hits give low values 1.01 | locus YER015W, strain faa2, hits give low values 1 | locus YER016W, strain bim1, hits give low values 0.997 | locus YER110C, hits give low values 1.02 | locus YER111C, strain swi4, hits give low values 1 | locus YER155C, strain BEM2 (second series), hits give low values 0.993 | locus YER155C, strain BEM2, hits give low values 1 | locus YER167W, strain BCK2, hits give low values 1.02 | locus YFR010W, strain ubp6, hits give low values 1.01 | locus YGL078C, strain dbp3, hits give low values 1.02 | locus YGL086W, strain mad1, hits give low values 1.01 | locus YGL167C, strain pmr1, hits give low values 0.994 | locus YGL173C, strain kem1, hits give low values 1.01 | locus YGL227W, strain vid30, hits give low values 0.999 | locus YGL240W, strain doc1, hits give low values 0.98 | locus YGL248W, strain PDE1, hits give low values 1.01 | locus YGL253W, strain hxk2, hits give low values 1 | locus YGR078C, strain PAC10, hits give low values 1.02 | locus YGR135W, strain pre9, hits give low values 1.01 | locus YGR229C, strain SMI1, hits give low values 1.02 | locus YGR252W, strain gcn5, hits give low values 1 | locus YHR013C, strain ard1, hits give low values 1.01 | locus YHR027C, strain rpn1, hits give low values 1 | locus YHR030C, strain SLT2, hits give low values 1.03 and 0.992 | locus YHR079C, strain IRE1 (second series), hits give low values 1.02 | locus YHR079C, strain IRE1, hits give low values 0.99 | locus YHR094C, strain hxt1, hits give low values 1.02 | locus YHR129C, strain ARP1, hits give low values 1.01 | locus YHR142W, strain chs7, hits give low values 0.972 | locus YHR200W, strain rpn10, hits give low values 1.02 | locus YIL066C, strain RNR3, hits give low values 0.944 | locus YIL073C, strain SPO22, hits give low values 1.04 | locus YIL125W, strain kgd1, hits give low values 1.02 | locus YIR030C, strain dcg1, hits give low values 1.03 | locus YJL092W, strain hpr5, hits give low values 0.998 | locus YJL095W, strain BCK1 (second series), hits give low values 1 | locus YJL095W, strain BCK1, hits give low values 1 and 0.985 | locus YJL115W, strain asf1, hits give low values 1.01 | locus YJL129C, strain trk1, hits give low values 0.982 | locus YJL134W, strain LCB3, hits give low values 1.03 | locus YJL154C, strain vps35, hits give low values 0.996 | locus YJL164C, strain tpk1, hits give low values 0.998 | locus YJL166W, strain qcr8, hits give low values 0.993 | locus YJL168C, strain set2, hits give low values 1.02 | locus YJL187C, strain SWE1 (second series), hits give low values 1.02 | locus YJR043C, strain POL32, hits give low values 1.02 | locus YJR066W, strain TOR1, hits give low values 0.959
